# PubChem BioAssay AID485290 (National Center for Advancing Translational Sciences (NCATS), 2010)
# Values joined by “and” are separate entries in the source; they are usually repeats but may differ in a detail not shown here. Identical values can stand only once. Screen size: about 350,000 compounds; about 990 (0.28%) were called active. Not shown: some 2% with an inconclusive outcome. Calls come from the whole dose curve; as a rule, active = well fitted inhibition curve with a large enough effect; inconclusive = small, poorly fitted or top-dose-only effect; inactive = no such curve, though single readings can be large or run the other way. The entries come from a sample that favours actives as a whole. A call without a number means that no potency is given here. The source holds several records for some structures; these can differ, active in one and inactive in another.
# Target: Tyrosyl-DNA phosphodiesterase 1 (Homo sapiens) (UniProt Q9NUW8)
# Assay: qHTS Assay for Inhibitors of Tyrosyl-DNA Phosphodiesterase (TDP1); note: nearly all actives have a fitted effect of over 40% in size
# Details: recombinant TDP1, AlphaScreen DNA substrate cleavage; series mostly up to 130 µM
# From the text: NIH Molecular Libraries Probe Production Network [MLPCN]
# NIH Chemical Genomics Center [NCGC]
# Assay Provider: Yves Pommier and Christophe Marchand, National Cancer Institute
# Assay Title: qHTS Assay for Inhibitors of Tyrosyl-DNA Phosphodiesterase (TDP1); note: nearly all actives have a fitted effect of over 40% in size
# Human tyrosyl-DNA phosphodiesterase I (Tdp1) is a rational anticancer target because this enzyme is involved in the repair of DNA lesions created by the trapping of human DNA topoisomerase I (Top1) following treatment by anticancer agents such as camptothecins. Recombinant Tdp1 was expressed and purified from E. coli in the laboratory (Anthony et al, Nucleic Acids Research, 2007, Vol. 35, 4474-4484). A Tdp1 DNA substrate bearing a 5' biotin and a 3' phospho-tyrosine was obtained by custom synthesis. This oligonucleotidic DNA substrate was subsequently coupled to a fluorescein isothiocyanate (FITC) group via the free amino group present on the phospho-tyrosine. Tdp1 was screened against the NCGC small molecule library using the AlphaScreen (AS) detection method in which a streptavidin donor AS bead is bound at the 5' end and an anti-FITC AS acceptor bead is bound at the 3' end of the DNA oligonucleotidic substrate. In the presence of Tdp1, the enzyme cleaves the tyrosine-FITC group, leaving a 3' end phosphate on the DNA substrate. This cleavage reaction results in a loss of signal in AS.
# [1] 3 ul of buffer is dispensed in columns 3 & 4 as negative control (no enzyme and maximum signal),
# [2] 3 ul of enzyme (1 nM final) is dispensed in columns 1,2, 5-48,
# [3] 1 ul of substrate (15 nM final) is dispensed throughout the plate,
# [4] 1 ul of AS donor/acceptor bead mix (10 ug/ml final) is dispensed throughout the plate
# 3 ul of Tdp1 enzyme is dispensed to 1536-well Kalypsys black solid bottom plates. Compounds and controls (23 nl) are transferred via Kalypsys Pin Tool. The plates are incubated for 15 min at room temperature, and then 1 ul of substrate is added to start the reaction. After 5 min incubation at room temperature, 1 ul of AS donor/acceptor bead mix is added and the plates are further incubated for 10 min at room temperature. The detection is then performed on a PerkinElmer Envision reader.
# Potency is the fitted concentration of half-maximal effect.
# Tyrosyl-DNA phosphodiesterase 1 (Homo sapiens), sequence (Q9NUW8 whole entry, looked up): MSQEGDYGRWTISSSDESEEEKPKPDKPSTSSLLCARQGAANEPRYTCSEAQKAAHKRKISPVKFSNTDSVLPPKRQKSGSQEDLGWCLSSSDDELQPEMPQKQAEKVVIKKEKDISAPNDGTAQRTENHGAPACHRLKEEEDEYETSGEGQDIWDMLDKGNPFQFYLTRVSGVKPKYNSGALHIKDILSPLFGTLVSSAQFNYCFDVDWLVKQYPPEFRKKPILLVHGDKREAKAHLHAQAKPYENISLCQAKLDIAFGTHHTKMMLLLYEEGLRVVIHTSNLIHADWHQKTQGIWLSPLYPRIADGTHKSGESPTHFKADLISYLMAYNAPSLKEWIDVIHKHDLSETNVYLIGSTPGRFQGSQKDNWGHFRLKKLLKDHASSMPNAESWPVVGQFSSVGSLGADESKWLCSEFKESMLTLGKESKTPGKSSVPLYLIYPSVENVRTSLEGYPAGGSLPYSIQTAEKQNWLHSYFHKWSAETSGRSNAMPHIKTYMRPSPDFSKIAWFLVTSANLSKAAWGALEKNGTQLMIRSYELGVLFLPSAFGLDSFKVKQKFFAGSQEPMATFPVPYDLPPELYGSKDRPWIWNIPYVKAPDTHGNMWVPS
SMILES,Potency,"activity change, negative = inhibition"
S=P(c1ccccc1)(c1ccccc1)c1c(-c2ccccc2)[nH]c2ccccc12,inactive,–
CCCCC/C=C\C/C=C\C/C=C\CCCCCCC(=O)NCCO,inactive,–
C[C@@H]1C[C@H]2CC[C@H](O2)[C@H](C)C(=O)O[C@@H](C)C[C@@H]2CC[C@@H](O2)[C@@H](C)C(=O)O[C@H](C)C[C@H]2CC[C@H](O2)[C@H](C)C(=O)O[C@@H](C)C[C@@H]2CC[C@@H](O2)[C@@H](C)C(=O)O1,inactive,–
CCC(CCC(C)C1CCC2C3CC=C4CC(O)CC[C@@]4(C)C3CC[C@@]12C)C(C)C (stereo not given in full),inactive,–
CCN(CC)c1nc(C)cc(OP(=S)(OC)OC)n1,inactive,–
CN1[C@H]2CC(OC(=O)[C@@H](CO)c3ccccc3)C[C@H]1[C@H]1O[C@H]12 (stereo not given in full),–,5.13% [at 21 µM] (inactive)
C=CC#N,inactive,–
CCCCCCCCCCCCN=C(N)N,inactive,–
O=NO,inactive,–
O=C(O)c1cc[c]([Sb](=[O])([OH])[OH])cc1[N+](=O)[O-],1.58 µM (active),–
CCCCC/C=C\C/C=C\C/C=C\C/C=C\CCCCCC(=O)NCCO,inactive and 39.8 µM (active),–
CN(C)C[C@H]1CCCC[C@]1(O)c1cccc(O)c1,inactive,–
CC(C)Nc1nc(Cl)nc(NC(C)C)n1,inactive and 28.2 µM (active),–
CC(C)(O/N=C(\C(=O)N[C@@H]1C(=O)N2C(C(=O)[O-])=C(C[n+]3ccccc3)CS[C@@H]12)c1csc(N)n1)C(=O)O,12.6 µM (active),–
Nc1ccc(-c2ccc(N)c(N)c2)cc1N,inactive,–
CC(CCC(=O)O)C1CCC2C3C(O)C[C@@H]4CC(O)CC[C@@]4(C)C3CC[C@@]12C (stereo not given in full),inactive,–
CC(=O)CC(C)C,inactive,–
CC(=O)[O][Sn]([c]1ccccc1)([c]1ccccc1)[c]1ccccc1,inactive,–
O=C1CCc2cccc3c2N1CC3,inactive,–
Cc1cccc2c3c(ccc12)C1=C(C(=O)C3=O)C(C)CO1 (stereo not given),inactive,–
